Compounds with a hit are over-represented: about 19% of the library has one in this group of screens.
MCF10A rerep = A quantitative high throughput screen for small molecules that induce DNA re-replication in MCF 10a normal breast cells. MCF 10A DNA re-replication, Hoechst nuclear intensity, 48 h. Potency, µM (titrated, usually from 46.1 µM), for inactives: at the highest dose activity, positive = re-replication, most hits filed as activators. actives 2.9% (n = 350,000). AID 624296, 2012; note: potency is the fitted concentration of half-maximal effect; % of control where 0% means no effect; nearly all actives have a fitted effect of over 50% in size
SW480 rerep = A quantitative high throughput screen for small molecules that induce DNA re-replication in SW480 colon adenocarcinoma cells; SW480 DNA re-replication, Hoechst DNA content imaging, 48 h; Potency, µM (series often up to 46.1 µM), for the others: top-dose re-replication activation, hits mostly activators; actives 1.8% (n = 340,000); AID 624297, 2012; note: potency is the fitted concentration of half-maximal effect; % of control where 0% means no effect; nearly all actives have a fitted effect of over 55% in size
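Image-based DNA-content assay: after two days of treatment, nuclei were labelled with the DNA dye Hoechst and imaged, and hits were compounds raising the count of nuclei showing high fluorescence intensity.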
TDP1 cell CPT = qHTS for Inhibitors of human tyrosyl-DNA phosphodiesterase 1 (TDP1): qHTS in cells in presence of CPT; chicken DT40 Tdp1-/-;hTDP1 cells + 20 nM CPT, ATP luminescence, 48 h; Potency, µM (series often up to 46.2 µM), without a hit: at the highest dose activity change, negative = growth inhibition, most hits filed as inhibitors; actives 12% (n = 420,000); note: potency is the fitted concentration of half-maximal effect; % is set by controls: 0 for no effect and ±100 for the full control effect; nearly all actives have a fitted effect of over 55% in size
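Chicken DT40 Tdp1-/- cells stably complemented with human TDP1 were seeded at 400 cells/well in medium containing 20 nM camptothecin, exposed to pin-transferred compounds, and grown at 37 °C for at least 48 hr. Viability was read as ATP luminescence.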
BCR signal inh = qHTS Assay to Find Inhibitors of Chronic Active B-Cell Receptor Signaling. ABC-DLBCL IkBa-CBG/CBR reporter, luminescence ratio, 4 h. Potency, µM (top dose mostly 46.1 µM), for the others: top-dose activity change, negative = inhibition, usual class: inhibitors. actives 0.05% (n = 340,000). AID 493014, 2011; active = well fitted inhibition curve with a large enough effect in the signal ratio, with a control signal flat, not every such curve was filed as active; inconclusive = small, poorly fitted or top-dose-only effect, or effect the other way, or a change in a side signal; the % refers to the signal ratio;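 note: potency is the fitted concentration of half-maximal effect; plate controls were basal doxycycline-induced cells for no effect and cells given 10 µM MG132 for full effect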
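Doxycycline induced both beetle luciferases in TMD8 lymphoma cells; IKK-driven degradation limits the IkappaBalpha-fused green signal, while red luminescence normalises for cell number and nonspecific effects. Compounds tested up to 46 uM, 4 hrs.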
IL1B secr inh = qHTS for Inhibitors of Inflammasome Signaling: IL-1-beta AlphaLISA Primary Screen | THP-1 LPS/ATP IL-1B secretion, AlphaLISA, 16 h; active compounds read low | activity change, % at 57.5 µM | actives 4.7% (n = 360,000) | AID 743279, 2014; in the data active = activity change below about -50%; inconclusive = mostly about -30% to -49%; note: % is set by controls: 0 for no effect and ±100 for the full control effect
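Secreted IL-1B measured by AlphaLISA bead assay after 16 h compound exposure of THP-1 cells; compounds (final up to 57.5 uM) added 1 h before LPS (250 ng/mL) and ATP (1.25 mM) stimulation; lower signal means less secretion.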
TDP1 cell noCPT = qHTS for Inhibitors of human tyrosyl-DNA phosphodiesterase 1 (TDP1): qHTS in cells in absence of CPT; Potency, µM (doses to about 46.2 µM), for inactives: at the highest dose activity change, negative = growth inhibition, hits mostly inhibitors; DT40 Tdp1-/- hTDP1 cells, no CPT, ATP luminescence, 48 h; AID 686978, 2013; actives 15% (n = 420,000); note: potency is the fitted concentration of half-maximal effect; % is set by controls: 0 for no effect and ±100 for the full control effect; nearly all actives have a fitted effect of over 55% in size
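Camptothecin absent (DMSO only). Human TDP1-complemented DT40 knockout cells, 400 cells/well, 37 °C for minimum 48 hr; ATP measured via CellTiter-Glo, 30 min dark incubation, luminescence.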
* marks the source's active call; other numbers are inactive results; ? = inconclusive; . = not tested or not shown. Unless noted, calls come from the whole dose curve; as a rule, active = well fitted curve in the direction sought with a large enough effect; inconclusive = small, poorly fitted or top-dose-only effect, or another doubt; inactive = no such curve, though single readings can be large; an effect the other way counts as inactive or inconclusive.

SMILES	MCF10A rerep	SW480 rerep	TDP1 cell CPT	BCR signal inh	IL1B secr inh	TDP1 cell noCPT
CC1=CC2=NC(=O)/C(=C\c3ccc(-c4cccc(Cl)c4)o3)C(=N)N2O1	13.8%	17.6%	4.61µM*	1.4%	23.2	2.59µM*
O=C(N/N=C/c1ccccc1Cl)c1n[nH]c2c1CCCC2	-1.6%	-2.7%	-26.4%	?	-12.2	?
Cc1cc(C)c(NS(=O)(=O)c2ccc3c(c2)n(C)c(=O)n3C)c(C)c1	?	-2.5%	-28.0%	?	27.0	-3.7%
COc1ccccc1OCC(=O)/C=C1/N(C)c2ccccc2C1(C)C	16.6%	-1.9%	16.4µM*	?	-9.2	20.6µM*
CC(=O)c1cc(CN2CCC(n3nccc3NC(=O)c3ccccc3)CC2)cs1	5.9%	-4.6%	0.8%	-6.5%	-0.3	-6.8%
COC(=O)c1ccc(NC(=O)CCCN2C(=O)NC(C)(C)C2=O)cc1	17.5%	-467.0%	-12.6%	?	2.5	-37.2%
CCCCOCCCNC(=O)C[C@@H]1C[C@@]2(C(=O)OCC)CCC=C2N(CCC2=CCCCC2)C1=O	.	.	?	.	0.0	?
COc1ccc(NC(=O)c2cc(C3CC3)nc3c2c(C)nn3-c2ccccc2)cc1	.	.	?	.	.	-50.8%
CCCCNCCOc1ccccc1-c1ccccc1	?	24.2%	?	?	-60.3*	?
O=C(COc1ccccc1Cl)NC(=S)N1CCc2ccccc21	1.7%	?	-23.1%	?	36.2	?
COc1cccc(Nc2ncc3nc(C)c(=O)n(C[C@H]4CCCO4)c3n2)c1	.	.	-7.0%	.	.	-8.6%
O=C(c1cccc2ccccc12)N1CCN(S(=O)(=O)c2ccccc2)CC1	.	.	?	.	.	-6.7%
O=C(Cn1nc2ccccc2n1)N/N=C/c1cc(Cl)cc([N+](=O)[O-])c1O	?	11.6µM*	?	7.6%	36.5	?
O=C(C[C@@H]1C=C[C@H](NC(=O)Cc2ccccn2)[C@@H](CO)O1)NCCc1ccccc1	.	.	18.7%	.	-97.9*	0.7%
O=C(CN(Cc1ccc(F)cc1)C(=O)CCC(=O)Nc1ccccn1)NCc1ccc(F)cc1	-3.5%	-14.8%	-16.9%	0.0%	-5.1	?
C=CCNc1ncnc2c1[nH]c1ccc(C)cc12	?	14.3%	29.1µM*	?	-101.5*	20.6µM*
CC1C(=O)N2CCCc3cc(NC(=O)c4ccccc4Br)cc1c32 (stereo not drawn)	13.4%	-3.5%	-2.7%	23.1µM*	-3.5	-7.9%
CCC(c1nnnn1Cc1ccc2c(c1)OCO2)N1CCN(c2ccc(OC)cc2)CC1 (stereo not drawn)	13.0%	?	25.9µM*	1.6%	?	?
COc1ccc(NC(=O)CN2CCCCC2)cc1S(=O)(=O)N1CCCCC1	0.1%	-0.8%	14.6%	-1.0%	20.9	6.4%
CCOC(=O)C1CCN(CC(=O)c2c(C)n(C)c3ccc(OC)cc23)CC1	-6.7%	-8.0%	-2.0%	-9.9%	-3.7	-0.3%
O=C(c1cc([N+](=O)[O-])ccc1N1CCCCC1)N1CCc2ccccc21	3.66µM*	6.51µM*	14.6µM*	-3.2%	-3.7	4.61µM*
O=C(NCc1ccc(Cl)cc1)c1ccc(NC(=O)N2CC3CCCN3c3ccccc32)cc1 (stereo not drawn)	.	.	16.4µM*	.	.	18.4µM*
Cc1ccc(N2CC(NC(=O)c3ccc(S(=O)(=O)N4CCCC4)cc3)CC2=O)cc1C (stereo not drawn)	.	.	?	-5.4%	.	18.4µM*
CCC(Sc1nc2cc3c(cc2c(=O)n1Cc1ccco1)OCO3)C(=O)Nc1cccc(OC)c1 (stereo not drawn)	?	11.0%	?	2.8%	31.2	?
COc1ccc(C(=O)c2cn(Cc3ccccc3F)c3cc4c(cc3c2=O)OCCO4)cc1OC	.	.	?	.	.	20.6µM*
SMILES	MCF10A rerep	SW480 rerep	TDP1 cell CPT	BCR signal inh	IL1B secr inh	TDP1 cell noCPT
Cc1ccc(CN2CC(C(=O)Nc3cc(C)ccn3)CC2=O)cc1 (stereo not drawn)	16.3%	29.1µM*	26.2%	?	-7.6	1.1%
CC(C)(C)c1ccc(C(CC(=O)O)NC(=O)Cc2ccccc2)cc1 (stereo not drawn)	-4.4%	-3.9%	26.2%	?	8.6	-1.2%
COc1ccc2[nH]c(C)c(C(=O)CN3CCN(C(=O)c4ccco4)CC3)c2c1	8.9%	0.6%	-13.1%	?	0.9	-8.2%
COC(=O)[C@@]12C[C@@H](CC(=O)NCc3cccc(C(F)(F)F)c3)C(=O)N(CCc3ccc(OC)c(OC)c3)C1=CCC(C)(C)C2	.	.	9.2µM*	.	?	11.6µM*
Cc1nc(CN2CCN(Cc3nc(C(c4ccccc4)c4ccccc4)no3)CC2)cs1	3.1%	-55.5%	7.31µM*	-10.8%	-8.0	10.3µM*
Cc1noc(C)c1C(=O)OCC(=O)/C=C1/N(C)c2ccccc2C1(C)C	?	-9.2%	?	.	28.8	11.6µM*
O=C(N/N=C/c1ccc[nH]1)c1ccccc1OCc1ccc(F)cc1	7.0%	-15.8%	-6.2%	?	-1.3	2.5%
COc1cc(-c2noc(C)c2C#Cc2ccccn2)cc(OC)c1OC	?	3.66µM*	0.651µM*	?	60.2	1.03µM*
CCN(C[C@H]1N[C@@](C)(C(=O)OC)[C@H]2C(=O)N(C)C(=O)[C@@H]12)S(=O)(=O)c1ccc(OC(F)(F)F)cc1	10.6%	20.0%	-1.1%	-0.3%	19.5	-13.2%
COc1cc(C(=O)NCCOc2ccc(Cl)cc2)ccc1OCc1c(C)noc1C	?	?	-24.6%	3.1%	36.2	?
COc1cccc(CNC(=O)c2nnn(CC(=O)Nc3ccc(Br)cc3)c2N)c1	-1.1%	-39.2%	10.3µM*	-0.6%	5.3	5.17µM*
CC(=O)c1c(C)[nH]c(C(=O)N2CCN(c3ccccn3)CC2)c1C	-0.5%	25.0%	-12.7%	2.6%	61.8	-3.1%
O=C(CCN1CCC2CCC(C2)C1)c1ccccc1 (stereo not drawn)	?	?	2.59µM*	.	-3.5	2.59µM*
CCCc1c(C(=O)N/N=C/C=C/c2ccccc2)nnn1-c1nonc1N	.	.	-18.7%	.	42.8	-25.2%
CC(C)c1ccc(N2C(=NC(=O)C3CC3)SC3CS(=O)(=O)CC32)cc1 (stereo not drawn)	-2.7%	-0.2%	-14.1%	4.3%	31.0	4.6%
O=[N+]([O-])c1ccc(C=CC=Cc2ccccc2)cc1	.	.	-22.9%	.	-26.3	?
